Screening results as filed in PubChem.
Compounds with a hit are over-represented: about 1.5% of the library has one in this group of screens.
EBV gp42 block – Epstein-Barr virus gp42 inhibitors, primary screen, biochemical, uHTS, fluorescence polarization | actives 0.42% (n = 220,000) | inhibition, % (tested at 21.74 µM) | Glycoprotein 42 (Epstein-Barr virus (strain AG876)), Q1HVG2 | Fluorescence polarization binding assay, mP read-out; in the data active = inhibition above about 50%
BCLXL inh – inhibitors of human Bcl-xL, primary screen, biochemical, fluorescence polarization, HTS; AID 2129, 2009; actives 0.7% (n = 320,000); GST-Bcl-xL / FITC-Bim BH3 peptide fluorescence polarization; inhibition, % at 10.9 µM;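 active = inhibition above the mean of all tested compounds plus 3 SD, cutoff set per campaign, cut at about 30% in these data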;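 also: inhibitors lower millipolarization by displacing the labeled peptide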
MEX-5 binding – MEX-5 zinc finger RNA-binding disruptors – biochemical, C. elegans, fluorescence polarization, MLPCN library, primary screen. Zinc finger protein mex-5 (Caenorhabditis elegans), Q9XUB2. MEX-5/FITC-TCR2 RNA binding; hits give low values. activity score (negative = inhibition of binding), % at 10 µM. actives 0.38% (n = 300,000);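 active = inhibition past about -25% in most replicates, and total fluorescence under double the plate's negative control median, limit read from the data; inconclusive = replicates evenly split on the limit, or fluorescence at least double controls; inactive = too little inhibition in most replicates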
MCL1 BIM primary – inhibitors of MCL1 binding to BIM-BH3, primary screen, biochemical, fluorescence polarization; GST-MCL1 / FITC-Bim-BH3 fluorescence polarization; AID 2057, 2009; inhibition, % at 10.9 µM; actives 0.68% (n = 320,000);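 active = inhibition above the mean inhibition of all tested compounds plus 3 SD, set per campaign, cut at about 40% in these data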;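 also: higher means more loss of mP so more displacement of Bim peptide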
GLD-1 RNA inh – GLD-1/TGE RNA complex disruptors, primary screen, biochemical, fluorescence polarization; Female germline-specific tumor suppressor gld-1 (Caenorhabditis elegans), Q17339; purified GLD-1 + fluorescein TGE RNA; inhibition, % at 5.96 µM; actives 0.44% (n = 320,000);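 active = percent inhibition above a per-plate cutoff, the plate mean of test compounds plus 3 SD, cut at about 30% in these data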
eLon inh – inhibitors of E. coli Lon protease, primary screen, biochemical, fluorescence polarization. inhibition, % at 7.94 µM. actives 0.42% (n = 360,000). AID 602123, 2011. purified E. coli Lon protease; in the data active = inhibition above about 13%, passing the limit was not always enough
Target sequence (P0A9M0 whole entry, looked up): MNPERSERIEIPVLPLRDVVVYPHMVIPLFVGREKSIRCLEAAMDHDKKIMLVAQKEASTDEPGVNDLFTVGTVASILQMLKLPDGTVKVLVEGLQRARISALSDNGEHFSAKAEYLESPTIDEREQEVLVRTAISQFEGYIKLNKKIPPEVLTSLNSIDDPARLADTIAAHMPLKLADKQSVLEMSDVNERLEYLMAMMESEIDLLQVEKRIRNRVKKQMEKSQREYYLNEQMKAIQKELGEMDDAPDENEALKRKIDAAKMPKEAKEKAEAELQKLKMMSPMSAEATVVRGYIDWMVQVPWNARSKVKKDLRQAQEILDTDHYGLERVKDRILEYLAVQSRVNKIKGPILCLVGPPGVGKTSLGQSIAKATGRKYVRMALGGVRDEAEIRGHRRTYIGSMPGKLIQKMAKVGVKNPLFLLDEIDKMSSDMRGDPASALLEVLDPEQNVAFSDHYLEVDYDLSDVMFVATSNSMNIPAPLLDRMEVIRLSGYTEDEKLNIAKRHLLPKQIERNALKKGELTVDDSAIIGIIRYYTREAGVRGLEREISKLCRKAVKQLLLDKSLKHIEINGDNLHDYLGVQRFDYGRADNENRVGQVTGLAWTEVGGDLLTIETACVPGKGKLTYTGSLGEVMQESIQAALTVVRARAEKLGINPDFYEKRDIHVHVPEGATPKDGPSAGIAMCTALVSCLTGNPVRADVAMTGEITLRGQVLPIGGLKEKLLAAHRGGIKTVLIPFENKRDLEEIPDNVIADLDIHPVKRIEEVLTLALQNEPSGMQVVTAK
BCLXL inh confirm – Bcl-xL inhibitors blocking Bim BH3 binding, confirmation, counter-screen for MCL1 inhibitor project, biochemical, fluorescence polarization. shares compounds with MCL1 BIM primary. GST-Bcl-xL / FITC-Bim BH3 peptide FP binding. inhibition, % at 10.9 µM. actives 54% (n = 1,700);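 active = inhibition above a cutoff equal to the mean inhibition of all tested compounds plus 3 SD, cut at about 30% in these data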
MCL1 BIM confirm – inhibitors of MCL1 binding to BIM-BH3, confirmation, biochemical, fluorescence polarization, triplicate | actives 61% (n = 1,700) | shares compounds with MCL1 BIM primary | GST-MCL1 / FITC-Bim-BH3 fluorescence polarization | AID 2168, 2009 | inhibition, % at 10.9 µM;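 active = inhibition above the average of all tested compounds plus 3 SD, cut at about 40% in these data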
Of the large screens only hits and unclear results are named; the others gave an inactive call (follow-up assays come after a bar, where shown); ! = a repeat was not active.

COc1ccc(C(O)c2ncc(-c3ccccc3C)[nH]2)cc1F (centres undefined)	none (no result: EBV gp42 block, BCLXL inh, MEX-5 binding, MCL1 BIM primary, GLD-1 RNA inh)
Cc1cc(O)c(Oc2cc(C)cc(O)c2O)c(O)c1	MEX-5 binding -49.3, MCL1 BIM primary 52.0 | BCLXL inh confirm 33.8 | MCL1 BIM confirm 45.8
CCCCCCN1C[C@@H](n2cc(COC(=O)c3ccccc3)nn2)[C@H](O)C[C@@H]1c1ccc(Cl)cc1	none (no result: EBV gp42 block, BCLXL inh, MEX-5 binding, MCL1 BIM primary, GLD-1 RNA inh)
CCn1c(CSc2nnc(-c3ccncc3)n2CCOC)nc2cc(C(=O)O)ccc21	none
Cc1ccsc1C(=O)OCC(=O)NC1CCCC(C)C1C (centres undefined)	none (no result: EBV gp42 block, BCLXL inh, MEX-5 binding, MCL1 BIM primary)
O=C(O)CCCCCN1C(=O)/C(=C\c2ccc(-c3ccc(Cl)cc3)o2)SC1=S	none
CC(C)(C)N1C(=O)c2ccc(C(=O)O)cc2C1=O	none
CCCCN(CCCC)Cc1cc(=O)oc2ccc3ccccc3c12	none (no result: EBV gp42 block, BCLXL inh, MEX-5 binding, MCL1 BIM primary, GLD-1 RNA inh)
O=C(O)c1cc(-c2ccco2)nc2ccc(Br)cc12	BCLXL inh 95.9!, MCL1 BIM primary 140.9!, GLD-1 RNA inh 68.1! | BCLXL inh confirm 44.9 | MCL1 BIM confirm 88.5
N#CCc1cnc2ccccc2n1	BCLXL inh 81.7, MCL1 BIM primary 76.4, GLD-1 RNA inh 59.9 | BCLXL inh confirm inactive | MCL1 BIM confirm inactive
CC(C)C[C@H]1C(=O)N2CCC[C@H]2[C@]2(O)O[C@](NC(=O)[C@@H]3C=C4c5cccc6[nH]c(Br)c(c56)CC4N(C)C3)(C(C)C)C(=O)N12 (some centres undefined)	BCLXL inh 86.7, MCL1 BIM primary 110.6, GLD-1 RNA inh 95.1 | BCLXL inh confirm inactive | MCL1 BIM confirm inactive
Cc1ccc(Cn2c(C(C)Nc3nc(-c4ccc(C)cc4)cs3)nc3cc(Cl)c(Cl)cc32)cc1 (centres undefined)	none (no result: EBV gp42 block)
c1csc(C2Nc3cccc4cccc(c34)N2)c1	BCLXL inh 60.5, MCL1 BIM primary 62.0 | BCLXL inh confirm inactive | MCL1 BIM confirm inactive
O=C(NNC(=O)c1cccc2ccccc12)c1ccc(Cl)cc1Cl	none (no result: EBV gp42 block, BCLXL inh, MEX-5 binding, MCL1 BIM primary, GLD-1 RNA inh)
CCOc1ccc(Br)cc1C(=S)N1CCCC1	none (no result: EBV gp42 block)
O=C(NN1C(=O)/C(=C/c2ccc(O)cc2)SC1=S)c1cccc(O)c1	MEX-5 binding inconclusive (no result: EBV gp42 block)
COc1ccc(C(=O)c2c(-c3ccsc3)oc3ccc(-c4ccc(OC)cc4)cc23)cc1	none (no result: EBV gp42 block, eLon inh)
COC(=O)c1c(NC(=O)COC(=O)[C@@H](NS(=O)(=O)c2ccc(C)cc2)C(C)C)sc2c1CCC2	none
Cc1cccc2nc3ccccc3cc12	none (no result: EBV gp42 block)
Cc1ccc(CNc2ccc3c(c2)OCO3)cc1	BCLXL inh 139.5, MCL1 BIM primary 158.6, eLon inh 23.5 | BCLXL inh confirm 106.0 | MCL1 BIM confirm 134.9
Cn1cc(CN2CCC(C(=O)Nc3cccc(-c4cccc(F)c4)c3)CC2)cn1	MCL1 BIM primary 81.8 (no result: EBV gp42 block) | BCLXL inh confirm inactive | MCL1 BIM confirm inactive
CNC(=O)c1c(N)sc2c1CCCCC2	BCLXL inh 55.6, MCL1 BIM primary 71.6, GLD-1 RNA inh 35.5 (no result: eLon inh) | BCLXL inh confirm 43.8 | MCL1 BIM confirm 51.9
O=S(=O)(c1cccs1)N1CCN(c2ccccc2)CC1	none (no result: EBV gp42 block)
Cn1nc(-c2ccc(Cl)cc2)nc2c(=O)n(C)c(=O)nc1-2	EBV gp42 block 54.1, BCLXL inh 90.3, MEX-5 binding -41.4, MCL1 BIM primary 95.8, GLD-1 RNA inh 78.4 (no result: eLon inh) | BCLXL inh confirm 94.3 | MCL1 BIM confirm 120.6
C=CCn1c(=O)/c(=C/c2cc(OC)c(OC)c(OC)c2)s/c1=C(/C#N)c1nc2ccccc2n1C	EBV gp42 block 95.9, BCLXL inh 112.3, MEX-5 binding inconclusive, MCL1 BIM primary 123.4 | BCLXL inh confirm 144.6 | MCL1 BIM confirm 169.2
O=c1[nH]c(Nc2ccccc2)cc2ccccc12	EBV gp42 block 72, BCLXL inh 54, GLD-1 RNA inh 55
COCCn1c(N)c(N(Cc2ccccc2)C(=O)c2ccc3ccccc3c2)c(=O)[nH]c1=O	none
CCOC(=O)N1CCc2c(sc(NC(=O)CCS(=O)(=O)c3ccccc3)c2C(N)=O)C1	MCL1 BIM primary 47.6 (no result: EBV gp42 block) | BCLXL inh confirm inactive | MCL1 BIM confirm inactive
CN1Cc2c(N3CCOCC3)nc(SCCC#N)c(C#N)c2CC1(C)C	none
O=C(NCC1CCCO1)c1cc(-c2ccco2)nc2ccccc12 (centres undefined)	BCLXL inh 54.7, MCL1 BIM primary 66.6, GLD-1 RNA inh 39.2 | BCLXL inh confirm inactive | MCL1 BIM confirm inactive
O=C1NC2(CCCCCC2)C(=O)N1Cc1ccccc1	none (no result: EBV gp42 block)
O=C1CC(c2ccc3ccccc3c2)NN1 (centres undefined)	MCL1 BIM primary 42.1 (no result: EBV gp42 block, MEX-5 binding) | BCLXL inh confirm inactive | MCL1 BIM confirm inactive
CCN(CC)c1ccc2cc(NC(=O)CCC(=O)O)c(=O)oc2c1	EBV gp42 block 73.9, BCLXL inh 103.3, MEX-5 binding -68.0, MCL1 BIM primary 113.3, GLD-1 RNA inh 75.3 | BCLXL inh confirm 106.2 | MCL1 BIM confirm 118.3
COC(=O)CCCC[C@@H]1SC[C@@H](NC(=O)OC)[C@@H]1NC(=O)OC	none
Cc1ccc(CNCCCn2cnc(C(=O)Nc3ccc(C)c(C)c3)n2)o1	none (no result: EBV gp42 block, BCLXL inh, MEX-5 binding, MCL1 BIM primary, GLD-1 RNA inh)
CC1(OC(=O)c2cnc3ccccc3n2)C(=O)C=C2C=C(C3CC3)OC=C2C1=O (centres undefined)	BCLXL inh 117.6, MEX-5 binding -53.0, MCL1 BIM primary 129.8, GLD-1 RNA inh 113.8 (no result: EBV gp42 block, eLon inh) | BCLXL inh confirm 80.7 | MCL1 BIM confirm 117.3
COC(=O)CCC(=O)OC1(C)C(=O)C2=COC(c3ccc(OC)cc3)=CC2=C(Br)C1=O (centres undefined)	BCLXL inh 33.0, MCL1 BIM primary 56.0 (no result: eLon inh) | BCLXL inh confirm 32.4 | MCL1 BIM confirm 56.9
COc1ccc(OC)c(-c2c3cc(O)c(=O)cc-3oc3cc(O)c(O)cc23)c1	EBV gp42 block 168.4, BCLXL inh 110.5, MCL1 BIM primary 118.4, GLD-1 RNA inh 75.5, eLon inh active (no result: MEX-5 binding) | BCLXL inh confirm 120.3 | MCL1 BIM confirm 133.4
Nc1ncc(N=Nc2cc(C(=O)O)ccc2Cl)s1	MCL1 BIM primary 44.9 (no result: MEX-5 binding) | BCLXL inh confirm 36.1 | MCL1 BIM confirm 82.1
CCC(C)N1CCN(S(=O)(=O)Cc2ccccc2)CC1 (centres undefined)	none (no result: EBV gp42 block)
